Most compounds without a hit are left out; they make up all but 4% or so of the library.
TROY NFkB inh: inhibitors of TROY-dependent NF-kB signaling | 360,000 compounds, 0.98% hits | Q293 LMP1-TROYcd NF-kB luciferase reporter, 4 h | inhibition, % at 10 µM;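 active = compounds whose plate-normalised and pattern-corrected inhibition of the luciferase reporter signal at the single screening dose is 50% or more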
TWEAK Fn14 block: TWEAK-Fn14 signaling inhibition. inhibition, % at 10 µM. AID 1159606. 360,000 compounds, 2% hits. TWEAK-stimulated Fn14 reporter cells, luciferase luminescence, 8 h; in the data active = inhibition above about 50%
Peg3 promoter: Peg3 promoter activity inhibition. 360,000 compounds, 1.7% hits. HeLa PEG-Prom luciferase reporter, luminescence, overnight. AID 588405. inhibition, % at 20 µM;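 active = inhibition of at least 50% at 20 µM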
HIF-2a inh: inhibitors of HIF-2a; 786-0 RCC cells HIF-2a reporter, luciferase luminescence, overnight; inhibition, % at 18.8 µM; 360,000 compounds, 0.72% hits;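 active = inhibition of the luminescence signal of 40% or more relative to plate controls, in a single-dose primary screen at 18.75 µM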
KKLEB cytotox: reduces viability of KKLEB cystic fibrosis airway cells. activity change (cytotoxicity), % at 5 µM. 360,000 compounds, 0.36% hits. KKLEB CF airway cells viability, ATPlite luminescence, overnight; hits give low values; cells stimulated with P. aeruginosa culture filtrate;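 active = corrected activity change at or below -50% at 5 µM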
CF NFkB inh: inhibitors of cystic fibrosis induced NF-kB; KKLEB NF-kB-GFP reporter, PAF-induced, GFP fluorescence overnight; 360,000 compounds, 0.86% hits; AID 588850; inhibition, % at 5 µM;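 active = at least 50% inhibition at 5 µM, scaled per plate between neutral and stimulator controls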;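 also: PAF is a Pseudomonas aeruginosa culture filtrate used as stimulus; plate controls were PAF-stimulated DMSO wells for no effect and unstimulated DMSO wells for full effect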
Mdm2 MdmX conf: confirmation of inhibitors of human Mdm2/MdmX interaction, set 2; SaOS-2 split-luciferase Mdm2/MdmX complementation, luminescence; shares compounds with HIF-2a inh; 740 compounds, 99% hits; inhibition, % at 8 µM; AID 504601;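 active = mean inhibition of the luminescence signal across two replicates at or above 26 percent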
Target sequence (O15151 whole entry, looked up): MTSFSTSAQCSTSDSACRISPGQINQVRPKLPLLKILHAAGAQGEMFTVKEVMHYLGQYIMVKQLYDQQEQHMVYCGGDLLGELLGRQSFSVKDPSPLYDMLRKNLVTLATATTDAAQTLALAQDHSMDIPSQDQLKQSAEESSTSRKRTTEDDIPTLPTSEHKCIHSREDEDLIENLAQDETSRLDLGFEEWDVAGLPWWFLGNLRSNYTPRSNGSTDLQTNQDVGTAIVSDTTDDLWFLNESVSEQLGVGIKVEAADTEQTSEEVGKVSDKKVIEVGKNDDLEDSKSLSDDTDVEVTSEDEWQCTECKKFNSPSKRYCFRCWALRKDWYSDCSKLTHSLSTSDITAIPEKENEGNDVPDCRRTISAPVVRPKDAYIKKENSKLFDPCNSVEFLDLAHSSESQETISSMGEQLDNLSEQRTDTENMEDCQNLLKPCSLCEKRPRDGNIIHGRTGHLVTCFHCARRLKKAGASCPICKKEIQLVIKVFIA
Target sequence (Q00987 whole entry, looked up): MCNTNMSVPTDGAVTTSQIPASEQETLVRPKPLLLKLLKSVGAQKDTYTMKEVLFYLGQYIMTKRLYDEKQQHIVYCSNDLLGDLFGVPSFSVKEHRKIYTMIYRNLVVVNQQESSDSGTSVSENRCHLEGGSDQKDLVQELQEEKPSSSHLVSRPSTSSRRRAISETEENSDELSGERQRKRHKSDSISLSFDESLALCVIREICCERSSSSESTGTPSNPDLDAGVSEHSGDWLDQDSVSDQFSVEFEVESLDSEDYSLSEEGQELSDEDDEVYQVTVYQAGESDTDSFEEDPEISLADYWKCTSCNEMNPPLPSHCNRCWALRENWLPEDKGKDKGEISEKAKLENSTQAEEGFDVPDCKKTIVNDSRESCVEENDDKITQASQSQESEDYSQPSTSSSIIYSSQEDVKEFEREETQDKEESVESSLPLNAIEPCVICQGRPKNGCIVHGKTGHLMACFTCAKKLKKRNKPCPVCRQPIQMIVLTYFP
HIF-2a conf: confirmation of HIF-2a inhibitors; shares compounds with HIF-2a inh; 786-0 RCC cells, HIF-2a luciferase reporter luminescence, overnight; inhibition, % at 18.8 µM; 1,800 compounds, 56% hits; AID 651580;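 active = mean inhibition across four replicates of at least 40 percent at the single tested concentration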
HIF-1a cs: HIF-1a inhibition counter-screen for HIF-2a hits | MiaPaCa-2 HIF-1a luciferase reporter, desferoxamine, overnight | inhibition, % at 18.8 µM | 1,800 compounds, 72% hits | shares compounds with HIF-2a inh;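 active = mean inhibition of the reporter signal across four replicates at the single tested dose of 50% or more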
* hit, by the source's call; nt = no result given.

SMILES | TROY NFkB inh | TWEAK Fn14 block | Peg3 promoter | HIF-2a inh | KKLEB cytotox | CF NFkB inh | HIF-2a conf | HIF-1a cs | others
Nc1ccc(-c2nc3ccccc3o2)cc1 | -42 | 18 | -306 | -130 | -2 | -16 | nt | nt
Cc1ccc(S(=O)(=O)N2CCOCC2)cc1NC(=O)c1cc(-c2ccccn2)nc2ccccc12 | 3 | 2 | 90* | 95* | 9 | 2 | 14 | 50
CCOc1cc(C=C(C(=O)OC)C(=O)OC)ccc1OCc1ccc([N+](=O)[O-])cc1 | 52* | 83* | 107* | 92* | -2 | 31 | 98* | 107*
O=C(O)CCC1(c2ccccc2)NC(=O)NC1=O (stereo not drawn) | 8 | -18 | 3 | 44* | -9 | -2 | 4 | -11
NC(=O)CCC(NC(=O)c1ccc(Cl)cc1)C(=O)NCCc1ccc2c(c1)OCCO2 (stereo not drawn) | 24 | -3 | 11 | 5 | -15 | 13 | nt | nt
O=C(NNc1nccc(C(F)(F)F)n1)Nc1cccc(Cl)c1 | -2 | 14 | 9 | 24 | 4 | 3 | nt | nt
CC(=O)O[C@@H]1C[C@H]2C(C)(C)C(=O)C=C[C@]2(C)[C@H]2CC[C@@]3(C)[C@H](c4ccoc4)OC(=O)[C@H]4O[C@]43[C@@]21C | 44 | 33 | 31 | 58* | 19 | 28 | 49* | 77*
CS(=O)(=O)N1CCN(c2ccc(NC(=O)c3ccc([N+](=O)[O-])o3)cc2)CC1 | -19 | 1 | 104* | 79* | -65* | 84* | 10 | 57*
COc1ccc(NC(=O)CSc2nc(N)c(C#N)cc2C#N)cc1 | 6 | -15 | -16 | -8 | -2 | 5 | nt | nt
COc1ccc(OCc2cc(=O)c3ccc4c(c3o2)C=CC(C)(C)O4)cc1OC | 36 | 10 | 1 | -7 | 20 | 11 | nt | nt
Cc1c(CCC(=O)NCCC(=O)O)c(=O)oc2c(C)c3oc4c(c3cc12)CCCC4 | 9 | 39 | -38 | 56* | 4 | 5 | 65* | 37
CC(=O)c1cccc(NC(=S)NC(=O)c2ccccc2Cl)c1 | -30 | -5 | -41 | -37 | -5 | 6 | nt | nt
CC(C)(C)c1ccc(C(=O)O/N=C(\N)c2ccccc2)cc1 | 90* | 105* | 104* | 72* | -12 | 3 | 87* | 87*
Cc1ncc(CO)c2cc(S(=O)(=O)c3ccc(F)cc3)c(=O)oc12 | -4 | 7 | -1 | 9 | -21 | 15 | nt | nt
Cc1csc2ncnc(NCCc3ccccn3)c12 | 6 | 30 | -27 | -41 | 12 | 7 | nt | nt
NC(=O)C1CCN(C(=O)/C=C/c2ccccc2[N+](=O)[O-])CC1 | 10 | 2 | -6 | 7 | -2 | 8 | nt | nt
CC(C)(C)c1ccc(S(=O)(=O)N2CCCCC2)cc1 | 0 | 13 | 8 | -1 | 3 | -8 | nt | nt
Cc1ccc(Oc2ccc(OCC(=O)Nc3ccncc3)cc2)cc1 | 28 | 39 | 9 | 55* | -6 | -4 | 77* | 50*
CCc1ccc(-c2nc(CSCC(=O)NCc3ccco3)c(C)o2)cc1 | 45 | 65* | 14 | 40* | -5 | -10 | 44* | 39
CC1(C)CC(CCN)(Cc2ccccc2Cl)CCO1 (stereo not drawn) | 23 | -40 | 13 | 9 | -6 | 0 | nt | nt
CC12CCC(C(=O)Nc3ccc4c(c3)OCCO4)(OC1=O)C2(C)C (stereo not drawn) | 70* | 83* | 12 | 42* | 3 | -13 | 32 | 50*
O=C(NC1CCCCC1)C(CCc1ccccc1)N1CCc2ccccc2C1 (stereo not drawn) | 3 | 0 | 5 | -1 | -20 | 8 | nt | nt
CCN1CCCC1CNC(=O)C1CCN(Cc2nc(-c3cccc(Br)c3)oc2C)CC1 (stereo not drawn) | -3 | -76 | 91* | 66* | -22 | 20 | 19 | 104*
C=CCN=C1SC(C)(C)C(=O)N1S(=O)(=O)c1ccc(C)cc1 | -6 | -5 | 2 | 12 | -4 | -3 | nt | nt
COc1ccc2nc(C)cc(N/N=C/c3ccc(F)cc3)c2c1 | -70 | -347 | 103* | 87* | -77* | 28 | nt | nt | Mdm2 MdmX conf=103*
SMILES | TROY NFkB inh | TWEAK Fn14 block | Peg3 promoter | HIF-2a inh | KKLEB cytotox | CF NFkB inh | HIF-2a conf | HIF-1a cs | others
CCOC(=O)C1CCCCN1C(=O)CCc1c(C)nc2cc(-c3ccccc3)nn2c1C (stereo not drawn) | 9 | 69* | -37 | 75* | 3 | -19 | 85* | 74*
Cc1cc(C(=O)COc2cccnc2[N+](=O)[O-])c(C)n1Cc1cccs1 | 6 | 8 | 4 | 31 | -1 | 12 | nt | nt
Nc1cc2ccncc2c2ccccc12 | 57* | 83* | -5 | 23 | -6 | 65* | nt | nt | Mdm2 MdmX conf=90*
O=C(CCl)N1N=C(c2cccs2)CC1c1ccco1 (stereo not drawn) | 1 | 67* | 41 | 19 | -18 | 16 | nt | nt | Mdm2 MdmX conf=103*
Cn1cc(/C=C/C(=O)N2CCCC(C(=O)c3cccc4ccccc34)C2)cn1 (stereo not drawn) | -9 | -2 | 2 | -3 | 8 | -9 | nt | nt
CC(C)[C@H](N)C(=O)N[C@H]1CCC2C3CC=C4C[C@@H](O)CC[C@]4(C)C3CC[C@@]21C (stereo partly drawn) | -27 | -46 | 92* | 55* | -72* | 8 | 2 | 90*
COc1cc2c3nnc(-c4ccc(F)cc4)c-3cn(Cc3cccc(F)c3)c2cc1OC | -7 | -19 | 96* | 27 | -4 | -52 | nt | nt | Mdm2 MdmX conf=103*
Cc1scc(C(=O)N/N=C/c2ccc([N+](=O)[O-])o2)c1C | -22 | 5 | 9 | 61* | 6 | -12 | 62* | 84*
Cc1cccc2sc(NNC(=O)c3ccc(S(=O)(=O)N4CC(C)CC(C)C4)cc3)nc12 (stereo not drawn) | 51* | 64* | 99* | 48* | -16 | 34 | -4 | 100* | Mdm2 MdmX conf=90*
CSC(SC)=C(C#N)C(=O)c1ccccc1 | 4 | -91 | 99* | 90* | -50* | 26 | 89* | -5
Cc1nn(-c2ccccc2Cl)c(Cl)c1/C=N/Nc1cccc(C(=O)O)c1 | -104 | -23 | -38 | 58* | -16 | 1 | 52* | -99
OCC1(Cc2ccc(Cl)cc2)CCN(Cc2ccccc2F)CC1 | 20 | -8 | -2 | 15 | -2 | 14 | nt | nt
COc1ccccc1CNc1nc(NCc2ccc(NC(C)=O)cc2)c2sccc2n1 | 16 | 1 | 72* | 57* | -20 | -27 | 14 | 70*
CC(C)=CCOc1ccc([C@@H]2COc3c(ccc4c3C=CC(C)(C)O4)C2)c(O)c1 | 39 | 45 | 49 | 61* | 0 | 4 | -26 | 100*
CC(=NNC(=S)Nc1ccccc1Cl)c1ccccn1 | -3 | 4 | -37 | -200 | 8 | -1 | nt | nt
